Laboratory results as given in PubChem BioAssay (NCI).
About 83,000 compounds went through this panel and 20% of them were active in at least one assay; those are over-represented in the sample as a whole.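 A percent growth of 40 corresponds to 60% growth inhibition; 0 means no net growth; -100 means all cells died. Active threshold: below 10.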 Active and inactive are the calls of the source.

Tests used:
Assay in all cases: NCI-60 one-dose screen, 48 h (100 = growth as untreated, 0 = no growth, -100 = all killed)
Settings in all cases: 10 µM unless noted
HCT-15 colon = system: HCT-15 colon
SNB-75 CNS = system: SNB-75 CNS
SNB-19 CNS = system: SNB-19 CNS
U251 CNS = system: U251 CNS
PC-3 prostate = system: PC-3 prostate
SK-MEL-5 melanoma = system: SK-MEL-5 melanoma
UACC-62 melanoma = system: UACC-62 melanoma
LOX IMVI melanoma = system: LOX IMVI melanoma
SK-MEL-28 melanoma = system: SK-MEL-28 melanoma
SK-MEL-2 melanoma = system: SK-MEL-2 melanoma
EKVX NSCLC = system: EKVX NSCLC
SN12C renal = system: SN12C renal
UO-31 renal = system: UO-31 renal
TK-10 renal = system: TK-10 renal
ACHN renal = system: ACHN renal
CAKI-1 renal = system: CAKI-1 renal
CCRF-CEM leukemia = system: CCRF-CEM leukemia
MOLT-4 leukemia = system: MOLT-4 leukemia
A498 renal = system: A498 renal

Measured: growth

COc1cccc(/C=N/NC(=O)c2cnn3c2NC(c2ccccc2)C3)c1Oc1ccccc1 (configuration not stated)
inactive: HCT-15 colon 49.8% | SNB-75 CNS 60.8% | SNB-19 CNS 75.4% | U251 CNS 83.9% | PC-3 prostate 72.3% | SK-MEL-5 melanoma 73% | UACC-62 melanoma 62.3% | LOX IMVI melanoma 84.5% | SK-MEL-28 melanoma 79.1% | SK-MEL-2 melanoma 66.2% | EKVX NSCLC 93.7% | SN12C renal 104% | UO-31 renal 77.4% | TK-10 renal 94.3% | ACHN renal 87% | CAKI-1 renal 78.2% | CCRF-CEM leukemia 79.4% | MOLT-4 leukemia 75.2%

C=CC(=O)N[C@@H](/C=C/C(=O)OCC)Cc1ccc(-c2cc(Cl)cc(Cl)c2)cc1
active: SK-MEL-5 melanoma -88.2% | UACC-62 melanoma 9% | SN12C renal 3.95% | TK-10 renal 6.04% | MOLT-4 leukemia 1.95%
inactive: HCT-15 colon 15.2% | SNB-75 CNS 40.3% | SNB-19 CNS 33.9% | U251 CNS 20.2% | PC-3 prostate 16.9% | LOX IMVI melanoma 36.6% | SK-MEL-28 melanoma 39.8% | SK-MEL-2 melanoma 14.1% | EKVX NSCLC 20% | UO-31 renal 14.2% | ACHN renal 26.7% | CAKI-1 renal 35.9% | CCRF-CEM leukemia 17.2%

Brc1ccc2[nH]cc(-c3cncn3CCc3ccccc3)c2c1
inactive: HCT-15 colon 52.8% | SNB-75 CNS 36.7% | SNB-19 CNS 65.6% | U251 CNS 55.7% | PC-3 prostate 53.9% | SK-MEL-5 melanoma 10.4% | UACC-62 melanoma 52.9% | LOX IMVI melanoma 64.1% | SK-MEL-28 melanoma 69.6% | SK-MEL-2 melanoma 55.8% | EKVX NSCLC 36.6% | SN12C renal 59.1% | UO-31 renal 52.7% | ACHN renal 65.7% | CAKI-1 renal 35.4% | A498 renal 29.3% | CCRF-CEM leukemia 57.9% | MOLT-4 leukemia 48.6%
active: TK-10 renal -60.4%

O=C1c2cccc3c(-c4ccc5c(c4)ncn5C4CCCCC4)ccc(c23)C(=O)N1c1nc2ccccc2s1
inactive: HCT-15 colon 59.5% | SNB-75 CNS 75.2% | SNB-19 CNS 94.6% | U251 CNS 86.9% | PC-3 prostate 73.2% | SK-MEL-5 melanoma 74.6% | UACC-62 melanoma 73% | LOX IMVI melanoma 84.8% | SK-MEL-2 melanoma 81.4% | EKVX NSCLC 76.4% | SN12C renal 83.7% | UO-31 renal 56.3% | TK-10 renal 99.6% | ACHN renal 84.7% | CAKI-1 renal 72.8% | A498 renal 121% | CCRF-CEM leukemia 83% | MOLT-4 leukemia 81.1%

COC(=O)C(CC=O)C(=O)C(=O)Nc1cccc(C(F)(F)F)c1 (configuration not stated)
inactive: HCT-15 colon 108% | SNB-75 CNS 92.8% | SNB-19 CNS 102% | U251 CNS 79.2% | PC-3 prostate 95.7% | UACC-62 melanoma 89.7% | LOX IMVI melanoma 85.9% | SK-MEL-28 melanoma 120% | SK-MEL-2 melanoma 109% | EKVX NSCLC 92.1% | SN12C renal 92.2% | UO-31 renal 86.6% | TK-10 renal 102% | ACHN renal 105% | CAKI-1 renal 97.7% | A498 renal 83.4%

CCOC(=O)C1=C(CCl)NC(=O)NC1c1ccc2c(c1)OCO2 (configuration not stated)
inactive: SNB-75 CNS 77.6% | SNB-19 CNS 64.4% | U251 CNS 18.5% | PC-3 prostate 53.9% | UACC-62 melanoma 31.4% | LOX IMVI melanoma 21% | SK-MEL-28 melanoma 45.6% | SK-MEL-2 melanoma 69.5% | EKVX NSCLC 52.7% | SN12C renal 20.1% | UO-31 renal 56.9% | TK-10 renal 57.3% | ACHN renal 31% | CAKI-1 renal 47% | A498 renal 98% | CCRF-CEM leukemia 10.8% | MOLT-4 leukemia 37.7%
active: HCT-15 colon 3.53% | SK-MEL-5 melanoma 9.17%

Cc1ccc(NC(=O)c2cc(-c3nc4ccccc4s3)c(=O)n(NS(=O)(=O)c3ccc(Cl)cc3)c2N)cc1
inactive: HCT-15 colon 96% | SNB-75 CNS 77.5% | SNB-19 CNS 101% | U251 CNS 104% | PC-3 prostate 100% | SK-MEL-5 melanoma 97.8% | UACC-62 melanoma 93.2% | LOX IMVI melanoma 102% | SK-MEL-28 melanoma 115% | SK-MEL-2 melanoma 103% | EKVX NSCLC 92.1% | SN12C renal 101% | UO-31 renal 83.9% | TK-10 renal 136% | ACHN renal 108% | CAKI-1 renal 85.1% | CCRF-CEM leukemia 104% | MOLT-4 leukemia 97.9%

CN(C)CC(O)c1ccc(/C=C/c2ccc(Cl)cc2)cc1 (configuration not stated)
active: HCT-15 colon -51.7% | SNB-75 CNS -24.8% | U251 CNS -94% | PC-3 prostate -30.3% | SK-MEL-5 melanoma -91.5% | UACC-62 melanoma -79% | LOX IMVI melanoma -54.2% | SK-MEL-2 melanoma -63.9% | SN12C renal -12.3% | UO-31 renal -67.2% | TK-10 renal -91.5% | ACHN renal -50.1% | CAKI-1 renal -46.1% | CCRF-CEM leukemia -43.8% | MOLT-4 leukemia -29.7%
inactive: SNB-19 CNS 32.1% | EKVX NSCLC 29.7%

Nc1ccccc1NC(=O)c1ccc(-n2nc(-c3ccccc3)c3ccccc32)cc1
inactive: HCT-15 colon 76.7% | SNB-75 CNS 38.4% | SNB-19 CNS 78.8% | PC-3 prostate 58.6% | SK-MEL-5 melanoma 82.9% | UACC-62 melanoma 77.5% | LOX IMVI melanoma 79.7% | SK-MEL-28 melanoma 99.7% | SK-MEL-2 melanoma 94.3% | EKVX NSCLC 89.7% | SN12C renal 52.3% | TK-10 renal 94.1% | ACHN renal 90.6% | CAKI-1 renal 73.4% | A498 renal 89.8%
active: U251 CNS -85.6% | UO-31 renal -62.7% | CCRF-CEM leukemia 9.38% | MOLT-4 leukemia 4.66%

CC(=O)[C@@H]1CC[C@]2(CO)CC[C@]3(C)[C@H](CC[C@@H]4[C@@]5(C)CCCNC(C)(C)[C@@H]5CC[C@]43C)[C@@H]12
inactive: HCT-15 colon 81.5% | SNB-75 CNS 86% | SNB-19 CNS 99.1% | U251 CNS 108% | PC-3 prostate 86% | SK-MEL-5 melanoma 92.7% | UACC-62 melanoma 94.7% | LOX IMVI melanoma 95.6% | SK-MEL-28 melanoma 113% | SK-MEL-2 melanoma 105% | EKVX NSCLC 95.4% | SN12C renal 91.2% | UO-31 renal 84.4% | TK-10 renal 110% | ACHN renal 107% | CAKI-1 renal 97.1% | A498 renal 95.3% | CCRF-CEM leukemia 103% | MOLT-4 leukemia 95.3%

Cc1cnc(C(=O)Nc2nc3ccc(S(=O)(=O)Nc4ccc(C5(C(F)(F)F)CC5)cc4)cc3[nH]2)cn1
active: SNB-75 CNS -7.96% | SK-MEL-5 melanoma -3.91%
inactive: HCT-15 colon 20.6% | SNB-19 CNS 30.1% | U251 CNS 21.8% | PC-3 prostate 18% | UACC-62 melanoma 35.3% | LOX IMVI melanoma 35.1% | SK-MEL-28 melanoma 54.1% | SK-MEL-2 melanoma 37.9% | EKVX NSCLC 59.1% | SN12C renal 34.5% | UO-31 renal 38.7% | TK-10 renal 32.1% | ACHN renal 48.2% | CAKI-1 renal 22.6% | CCRF-CEM leukemia 11.1% | MOLT-4 leukemia 20%

COc1cc(/C=N/NC(=O)c2cnn3c2NC(c2ccccc2)C3)ccc1Oc1ccccc1 (configuration not stated)
inactive: HCT-15 colon 16.8% | SNB-75 CNS 27.6% | SNB-19 CNS 39.2% | U251 CNS 27.1% | PC-3 prostate 19.6% | SK-MEL-5 melanoma 28.1% | UACC-62 melanoma 12.6% | LOX IMVI melanoma 37.2% | SK-MEL-28 melanoma 34.9% | EKVX NSCLC 58.1% | SN12C renal 63.8% | UO-31 renal 51.5% | TK-10 renal 46.8% | ACHN renal 27.6% | CAKI-1 renal 26% | CCRF-CEM leukemia 29.3% | MOLT-4 leukemia 49.7%
active: SK-MEL-2 melanoma 1.74%
